Our source for the growth values is PubChem BioAssay (NCI).

Common to all, as to experiment: NCI-60 one-dose screen, 48 h (100 = growth as untreated, 0 = no growth, -100 = all killed)
One experiment concerns RPMI-8226 leukemia. To be noted: 10 µM unless noted.
A further experiment concerns OVCAR-8 ovarian. To be noted: 10 µM unless noted.
For another experiment, the system named is OVCAR-5 ovarian. To be noted: 10 µM unless noted.
The next experiment concerns OVCAR-4 ovarian. Conditions: 10 µM unless noted.
Another experiment concerns IGROV1 ovarian. Conditions: 10 µM unless noted.
A further experiment relates to OVCAR-3 ovarian. To be noted: 10 µM unless noted.
The subject of a further experiment is HS 578T breast. To be noted: 10 µM unless noted.
Another experiment deals with NCI/ADR-RES ovarian. To be noted: 10 µM unless noted.
The next experiment has as its system T-47D breast. To be noted: 10 µM unless noted.
In another experiment the test system is BT-549 breast. To be noted: 10 µM unless noted.
Another experiment has as its system MDA-MB-435 melanoma. To be noted: 10 µM unless noted.
A further experiment relates to SW-620 colon. Conditions: 10 µM unless noted.
The next experiment concerns MCF7 breast. Conditions: 10 µM.
A further experiment concerns HCT-116 colon. To be noted: 10 µM unless noted.
In another experiment the test system is HCC-2998 colon. To be noted: 10 µM unless noted.
For another experiment, the system named is KM12 colon. To be noted: 10 µM unless noted.
In another experiment the test system is SK-OV-3 ovarian. Conditions: 10 µM unless noted.

This is part of a sample that, as a whole, favours compounds with a hit. Of some 83,000 tested, about 20% had one in any assay.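 Each cell line was grown in a 96-well plate and treated with one concentration of compound for 48 hours. Values below 10 were considered active.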 Values without a mark were called inactive. The source made the active and inactive calls.

Take `COc1ccc2occ(C3=C(c4c[nH]c5ccccc45)C(=O)NC3=O)c2c1`: the growth was 53% with RPMI-8226 leukemia; 63.9% in the experiment on OVCAR-8 ovarian; 68.6% with OVCAR-5 ovarian; -24.3% (active) with OVCAR-4 ovarian; 41.5% with IGROV1 ovarian; 26.8% with OVCAR-3 ovarian. The growth in the experiment with HS 578T breast was 33.9%; in the experiment on NCI/ADR-RES ovarian, 20.5%; with T-47D breast, 57%; in the experiment on BT-549 breast, 35.7%; in the experiment with MDA-MB-435 melanoma, 1.76% (active); in the experiment with SW-620 colon, 22.6%. Besides, the growth with MCF7 breast was 21.6%; in the experiment on HCT-116 colon it was 26.5%; with HCC-2998 colon, 74.5%; in the experiment on KM12 colon it was 20.8%.

On to `COc1c2ccoc2c(/C=C/C=O)c2oc(-c3ccccc3)cc(=O)c12`, for which the growth is 28% in the experiment with RPMI-8226 leukemia; 26.1% in the experiment with OVCAR-8 ovarian; 106% in the experiment with OVCAR-5 ovarian; 57.8% in the experiment on OVCAR-4 ovarian; 80.5% in the experiment on IGROV1 ovarian; 57.7% in the experiment on OVCAR-3 ovarian. Also, the growth in the experiment on HS 578T breast was 74.8%; in the experiment with NCI/ADR-RES ovarian, 32.4%; in the experiment on T-47D breast, 47%; in the experiment with BT-549 breast it was 41.2%; in the experiment with MDA-MB-435 melanoma it was 64.6%; in the experiment with SW-620 colon, 10%. In addition, the growth in the experiment on MCF7 breast was 31.5%; with HCT-116 colon, -56.6% (active); in the experiment with HCC-2998 colon it was 104%; in the experiment with KM12 colon, 91.4%.

Consider `O=C1Nc2ccccc2/C1=C/c1cccs1`, for which the growth in the experiment with RPMI-8226 leukemia was 93.7%; in the experiment with OVCAR-8 ovarian, 91.6%; in the experiment on OVCAR-5 ovarian, 95.5%; in the experiment on OVCAR-4 ovarian, 37%; in the experiment with IGROV1 ovarian, 72%; in the experiment with OVCAR-3 ovarian, 90.5%. For the same compound, the growth was 94.8% in the experiment on HS 578T breast; 91.8% in the experiment on NCI/ADR-RES ovarian; -4.77% (active) with T-47D breast; 88.5% in the experiment with BT-549 breast; 104% in the experiment on MDA-MB-435 melanoma; 98.3% with SW-620 colon. Also, the growth was 60.8% in the experiment on MCF7 breast, 99.9% in the experiment on HCT-116 colon, 91.4% in the experiment on HCC-2998 colon and 77.1% in the experiment on KM12 colon.

Regarding `COc1ccc(/C=C2/SC(=O)N(CC(=O)N3CCN(c4cc5c(cc4F)c(=O)c(C(=O)O)cn5C4CC4)CC3)C2=O)cc1`, the growth in the experiment on RPMI-8226 leukemia was 119%; in the experiment on OVCAR-8 ovarian, 93.9%; in the experiment on OVCAR-5 ovarian, 103%; with OVCAR-4 ovarian, 107%; in the experiment on IGROV1 ovarian, 96%; in the experiment on OVCAR-3 ovarian it was 115%. Besides, the growth in the experiment with HS 578T breast was 99.9%; in the experiment on NCI/ADR-RES ovarian, 99.4%; in the experiment on T-47D breast, 104%; in the experiment with BT-549 breast, 96.1%; in the experiment with MDA-MB-435 melanoma it was 102%; with SW-620 colon, 98.2%. Also, the growth in the experiment with MCF7 breast is 96%; with HCT-116 colon it was 100%; in the experiment with HCC-2998 colon it was 105%; in the experiment on KM12 colon, 105%.

Regarding `O=C(Nc1ccc(Br)cc1F)c1cc(F)ccc1O`, the growth in the experiment with RPMI-8226 leukemia was -28.9% (active); with OVCAR-8 ovarian, 8.95% (active); with OVCAR-5 ovarian, 25.3%; with OVCAR-4 ovarian it was 12.4%; in the experiment on SK-OV-3 ovarian, 1.4% (active); in the experiment on OVCAR-3 ovarian it was 9.86% (active). The growth in the experiment with HS 578T breast is 1.14% (active); in the experiment with NCI/ADR-RES ovarian, 9.89% (active); in the experiment with T-47D breast it was -3.86% (active); with MDA-MB-435 melanoma it was -1.29% (active); with SW-620 colon, 10.2%; in the experiment with MCF7 breast, 3.43% (active). Moreover, the growth in the experiment on HCT-116 colon was 2.34% (active); with HCC-2998 colon, 17.8%; in the experiment with KM12 colon, 0.627% (active).

Turning to `O=C(CN1C(=O)/C(=C\c2ccc(Cl)cc2)SC1=S)Nc1ncc(Cc2ccc(Cl)cc2)s1`, the growth in the experiment on RPMI-8226 leukemia was 102%; with OVCAR-8 ovarian, 101%; with OVCAR-5 ovarian, 104%; in the experiment with OVCAR-4 ovarian, 105%; with IGROV1 ovarian, 103%; with OVCAR-3 ovarian, 108%. Further, the growth was 98.9% in the experiment on HS 578T breast; 104% in the experiment with NCI/ADR-RES ovarian; 105% in the experiment on T-47D breast; 113% with BT-549 breast; 110% with MDA-MB-435 melanoma; 105% in the experiment with SW-620 colon. The growth with MCF7 breast was 94.8%; in the experiment with HCT-116 colon it was 107%; with HCC-2998 colon, 106%; in the experiment on KM12 colon, 101%.

With `O=C(Nc1ccc(Br)cc1F)c1cc(I)ccc1O`, the growth with RPMI-8226 leukemia is -8.84% (active); in the experiment on OVCAR-8 ovarian it was 9.66% (active); in the experiment on OVCAR-5 ovarian it was 24.2%; in the experiment with OVCAR-4 ovarian, 15.4%; in the experiment with SK-OV-3 ovarian, -10.4% (active); in the experiment on OVCAR-3 ovarian, 4.89% (active). The growth with HS 578T breast is 7.43% (active); with NCI/ADR-RES ovarian, 4.84% (active); with T-47D breast it was -14% (active); with MDA-MB-435 melanoma, 4.78% (active); in the experiment with SW-620 colon, 14.1%; in the experiment on MCF7 breast it was 5.42% (active). In addition, the growth in the experiment with HCT-116 colon was 5.43% (active); with HCC-2998 colon, 27.4%; with KM12 colon, 6.15% (active).

As for `CNCCNc1nc2ccccc2c2c(=O)c3cccc(C)c3sc12`, the growth with RPMI-8226 leukemia is -30.5% (active); in the experiment with OVCAR-8 ovarian it was 37.4%; in the experiment on OVCAR-5 ovarian, 55.3%; in the experiment on OVCAR-4 ovarian, 29.4%; in the experiment on IGROV1 ovarian, 18.1%; with OVCAR-3 ovarian, 47.7%. In addition, the growth was 61.6% in the experiment on HS 578T breast; 44.6% in the experiment with NCI/ADR-RES ovarian; 49.3% with T-47D breast; 76.4% in the experiment on BT-549 breast; 6.07% (active) in the experiment on MDA-MB-435 melanoma; -62.4% (active) in the experiment with SW-620 colon. In addition, the growth in the experiment on MCF7 breast is -66.1% (active); in the experiment on HCT-116 colon, -91.4% (active); in the experiment with HCC-2998 colon it was -43.2% (active); with KM12 colon, -29.9% (active).

Take `CCCCc1c(CCC)c(=N)c2ccccc2n1C`: the growth with RPMI-8226 leukemia is 29.9%; in the experiment with OVCAR-8 ovarian, 65.5%; in the experiment on OVCAR-5 ovarian it was 99.6%; in the experiment with OVCAR-4 ovarian, 73.4%; in the experiment with SK-OV-3 ovarian it was 99.1%; with OVCAR-3 ovarian, 90.9%. The growth with HS 578T breast is 122%; in the experiment with NCI/ADR-RES ovarian, 85.4%; in the experiment on T-47D breast, 85.9%; with BT-549 breast it was 88.1%; in the experiment on MDA-MB-435 melanoma, 64.9%; in the experiment with SW-620 colon it was 59%. For the same compound, the growth was 50.2% with MCF7 breast, 64.1% in the experiment on HCT-116 colon and 77.2% in the experiment on KM12 colon.
